Assay results taken from PubChem BioAssay (NCI).
About 83,000 compounds went through this panel and 20% of them were active in at least one assay; those are over-represented in the sample as a whole.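 Percent growth is the endpoint: 0 to 100 indicates growth inhibition (40 means 60% inhibition), 0 means no net growth, and negative values indicate cell death.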 The source made the active and inactive calls. Rule for the calls: active = growth percent below 10; inactive = the rest.

Tests used:
Assay in all cases: NCI-60 one-dose screen, 48 h (100 = growth as untreated, 0 = no growth, -100 = all killed)
Conditions in all cases: 10 µM
DU-145 prostate = system: DU-145 prostate
K-562 leukemia = system: K-562 leukemia
MALME-3M melanoma = system: MALME-3M melanoma
MDA-MB-231 breast = system: MDA-MB-231 breast
RXF 393 renal = system: RXF 393 renal
SF-268 CNS = system: SF-268 CNS
SF-295 CNS = system: SF-295 CNS
SF-539 CNS = system: SF-539 CNS
M14 melanoma = system: M14 melanoma
UACC-257 melanoma = system: UACC-257 melanoma

Measured: growth

COc1cc(/C=C/C(=O)c2ccccc2)cc(OC)c1OC
inactive: DU-145 prostate 62.5% | K-562 leukemia 11.4% | MALME-3M melanoma 76.8% | MDA-MB-231 breast 79.1% | RXF 393 renal 73.2% | SF-268 CNS 57.9% | SF-539 CNS 80.8% | M14 melanoma 74.6%
active: SF-295 CNS -24.7%

O=C(Nc1ccccc1)OCCc1ccccc1
inactive: DU-145 prostate 108% | K-562 leukemia 114% | MALME-3M melanoma 107% | MDA-MB-231 breast 119% | RXF 393 renal 93.3% | SF-268 CNS 111% | SF-295 CNS 80.9% | SF-539 CNS 99% | M14 melanoma 110%

CCOC(=O)c1coc(C(=O)OCC)c1C(=O)OCC
inactive: DU-145 prostate 116% | K-562 leukemia 112% | MALME-3M melanoma 116% | MDA-MB-231 breast 107% | RXF 393 renal 123% | SF-268 CNS 105% | SF-295 CNS 102% | UACC-257 melanoma 112% | M14 melanoma 120%

Cc1cc(C(O)(c2ccc(Nc3ccccc3)cc2)c2ccc(Nc3ccc(S(=O)(=O)O)cc3)cc2)ccc1N (stereo not given)
active: K-562 leukemia 8.74% | MALME-3M melanoma -47.6% | MDA-MB-231 breast -51.5% | RXF 393 renal -61.8% | SF-295 CNS 5.34% | SF-539 CNS -63.9% | M14 melanoma -42.6%
inactive: DU-145 prostate 11.7% | SF-268 CNS 14.8%

Nc1ccc(N=Nc2ccc(S(=O)(=O)O)cc2)c2ccccc12
inactive: DU-145 prostate 106% | K-562 leukemia 94.6% | MALME-3M melanoma 83.4% | MDA-MB-231 breast 87.8% | RXF 393 renal 101% | SF-268 CNS 106% | SF-295 CNS 99.5% | SF-539 CNS 103% | M14 melanoma 99.1%

N#CCCc1ccc(O)cc1
inactive: DU-145 prostate 117% | K-562 leukemia 100% | MALME-3M melanoma 108% | MDA-MB-231 breast 116% | RXF 393 renal 106% | SF-268 CNS 110% | SF-295 CNS 97.8% | SF-539 CNS 99.4% | M14 melanoma 108%

CC(=O)NCc1cc(C)c(C)cc1C
inactive: DU-145 prostate 104% | K-562 leukemia 94.2% | MALME-3M melanoma 88.7% | MDA-MB-231 breast 110% | RXF 393 renal 103% | SF-268 CNS 95.7% | SF-295 CNS 103% | SF-539 CNS 102% | M14 melanoma 105%

CCO/C=C1\SC(=S)N(c2cccc(C)c2)C1=O
inactive: DU-145 prostate 111% | K-562 leukemia 99.5% | MALME-3M melanoma 98.4% | MDA-MB-231 breast 117% | RXF 393 renal 105% | SF-268 CNS 101% | SF-295 CNS 97% | SF-539 CNS 97.8% | M14 melanoma 119%

O=C(NCc1ccco1)Nc1c(Cl)cc(Cl)cc1Cl
inactive: DU-145 prostate 113% | K-562 leukemia 106% | MALME-3M melanoma 97.3% | MDA-MB-231 breast 101% | RXF 393 renal 107% | SF-268 CNS 104% | SF-295 CNS 93.5% | SF-539 CNS 94.7% | M14 melanoma 99.3%

CN(C)c1ccc(C(c2ccc(O)cc2)c2ccc(N(C)C)cc2)cc1
inactive: DU-145 prostate 101% | K-562 leukemia 49.9% | MALME-3M melanoma 91.5% | MDA-MB-231 breast 87.3% | RXF 393 renal 112% | SF-268 CNS 92.1% | SF-295 CNS 103% | SF-539 CNS 104% | M14 melanoma 89.3%

O=C(O)CCC(NC(=O)OCc1ccccc1)C(=O)O (stereo not given)
inactive: DU-145 prostate 98.7% | K-562 leukemia 96.6% | MALME-3M melanoma 96.9% | MDA-MB-231 breast 97% | RXF 393 renal 109% | SF-268 CNS 100% | SF-295 CNS 102% | SF-539 CNS 111% | M14 melanoma 103%

COCCCNC(=O)c1nnn2c1nc(N)c1cc(Cl)ccc12
inactive: DU-145 prostate 105% | K-562 leukemia 34.6% | MALME-3M melanoma 65.1% | MDA-MB-231 breast 100% | RXF 393 renal 103% | SF-268 CNS 94.1% | SF-295 CNS 91.7% | SF-539 CNS 94% | M14 melanoma 79.3%

COc1cc(CCN=Cc2ccccc2O)c([N+](=O)[O-])cc1OC
inactive: DU-145 prostate 113% | K-562 leukemia 94.9% | MALME-3M melanoma 89.5% | MDA-MB-231 breast 112% | RXF 393 renal 111% | SF-268 CNS 100% | SF-295 CNS 87.4% | SF-539 CNS 106% | M14 melanoma 95.6%

COc1ccc(/C(C#N)=C2C=C/C(=N/O)c3ccccc3\2)cc1
inactive: DU-145 prostate 10.1% | K-562 leukemia 13.2% | MALME-3M melanoma 51.4% | MDA-MB-231 breast 10.2% | RXF 393 renal 53.9% | SF-268 CNS 18.6%
active: SF-295 CNS -38.6% | SF-539 CNS -14.7% | M14 melanoma 7.1%

CC(C)(C)n1nc(C2CC2)c(Br)c1NC(=O)c1ccccc1F
inactive: DU-145 prostate 121% | K-562 leukemia 91.6% | MALME-3M melanoma 107% | MDA-MB-231 breast 100% | RXF 393 renal 114% | SF-268 CNS 112% | SF-295 CNS 94.9% | SF-539 CNS 100% | M14 melanoma 102%

CC(C(=O)O)(C1CCCCC1)C1(O)CCCCC1 (stereo not given)
inactive: DU-145 prostate 108% | K-562 leukemia 102% | MALME-3M melanoma 98.9% | MDA-MB-231 breast 109% | RXF 393 renal 99.1% | SF-268 CNS 99.2% | SF-295 CNS 82.9% | SF-539 CNS 103% | M14 melanoma 104%

CC(CN1CCCCC1)NC(=O)c1scnc1-c1ccccc1 (stereo not given)
inactive: DU-145 prostate 116% | K-562 leukemia 113% | MALME-3M melanoma 106% | MDA-MB-231 breast 114% | RXF 393 renal 101% | SF-268 CNS 115% | SF-295 CNS 79% | SF-539 CNS 114% | M14 melanoma 101%

CCOC(=O)C1=C(Nc2ccc(Br)cc2)C(=O)N(CC)C1
inactive: DU-145 prostate 107% | K-562 leukemia 106% | MALME-3M melanoma 101% | MDA-MB-231 breast 81.8% | RXF 393 renal 92.9% | SF-268 CNS 96.8% | SF-295 CNS 87% | SF-539 CNS 84.9% | M14 melanoma 110%

O=C1OC(=O)C2C1C1(Cl)C(Cl)=C(Cl)C2(Cl)C2C(=O)OC(=O)C21 (stereo not given)
inactive: DU-145 prostate 116% | K-562 leukemia 105% | MALME-3M melanoma 98.2% | MDA-MB-231 breast 122% | RXF 393 renal 100% | SF-268 CNS 105% | SF-295 CNS 105% | SF-539 CNS 98.8% | M14 melanoma 101%

N#CC(=Nc1cccc(F)c1)C1=C(O)c2ccccc2C1=O
inactive: DU-145 prostate 105% | K-562 leukemia 84.4% | MALME-3M melanoma 87.1% | MDA-MB-231 breast 84.5% | RXF 393 renal 88.9% | SF-268 CNS 96.5% | SF-295 CNS 82% | SF-539 CNS 95.6% | M14 melanoma 98.2%

CCCCC1C(=O)N(c2ccccc2)N(c2ccccc2)C1=O
inactive: DU-145 prostate 113% | K-562 leukemia 99.1% | MALME-3M melanoma 97.1% | MDA-MB-231 breast 103% | RXF 393 renal 116% | SF-268 CNS 107% | SF-295 CNS 110% | UACC-257 melanoma 105% | M14 melanoma 98.9%

CC(=O)OCCO
inactive: DU-145 prostate 110% | K-562 leukemia 103% | MALME-3M melanoma 93.5% | MDA-MB-231 breast 121% | RXF 393 renal 105% | SF-268 CNS 106% | SF-539 CNS 104% | UACC-257 melanoma 102%

O=[N+]([O-])c1ccc(N=Nc2ccc(O)c3ccccc23)cc1
inactive: DU-145 prostate 66.9% | K-562 leukemia 22.1% | MALME-3M melanoma 57.8% | MDA-MB-231 breast 36.8% | RXF 393 renal 60.1% | SF-268 CNS 45.9% | SF-539 CNS 75.4% | UACC-257 melanoma 17%

Nc1ccccc1SC(CC(=O)c1ccccc1)c1c(Cl)cccc1Cl (stereo not given)
inactive: DU-145 prostate 23.9% | K-562 leukemia 12.4% | MALME-3M melanoma 77.1% | MDA-MB-231 breast 86.6% | RXF 393 renal 86.8% | SF-268 CNS 56% | SF-295 CNS 94.2% | SF-539 CNS 101% | M14 melanoma 93%

Nc1ccc(N)c([N+](=O)[O-])c1
inactive: DU-145 prostate 104% | K-562 leukemia 98.7% | MALME-3M melanoma 97.9% | MDA-MB-231 breast 80.9% | RXF 393 renal 107% | SF-268 CNS 99.9% | SF-295 CNS 108% | SF-539 CNS 94.9% | M14 melanoma 112%

Cc1cc(/C=C/c2ccc3cc(N(C)C)ccc3[n+]2C)c(C)n1-c1ccccc1
active: DU-145 prostate -39.2% | K-562 leukemia 0.995% | MALME-3M melanoma -56.9% | MDA-MB-231 breast -18.9% | RXF 393 renal -96.2% | SF-268 CNS -1.17% | SF-295 CNS -33.6% | UACC-257 melanoma -39.5% | M14 melanoma -71.3%

NC(=O)c1ccc(N=C(N)N=C(N)N)cc1
inactive: DU-145 prostate 107% | K-562 leukemia 97.6% | MALME-3M melanoma 93.1% | MDA-MB-231 breast 106% | RXF 393 renal 89.6% | SF-268 CNS 94.7% | SF-295 CNS 96.8% | SF-539 CNS 96.8% | M14 melanoma 110%

O=C(O)/C=C/C(=O)NCc1ccccc1
inactive: DU-145 prostate 121% | K-562 leukemia 108% | MALME-3M melanoma 99% | MDA-MB-231 breast 125% | RXF 393 renal 104% | SF-268 CNS 110% | SF-295 CNS 98.1% | SF-539 CNS 95.7% | M14 melanoma 103%

CC(C)=CC(=O)OC(=O)C=C(C)C
inactive: DU-145 prostate 101% | K-562 leukemia 99.1% | MALME-3M melanoma 101% | MDA-MB-231 breast 99.6% | RXF 393 renal 102% | SF-268 CNS 103% | SF-295 CNS 111% | SF-539 CNS 105% | M14 melanoma 107%

COc1ccc(/C=C/c2cccc[n+]2C)cc1
inactive: DU-145 prostate 111% | K-562 leukemia 100% | MALME-3M melanoma 94.6% | MDA-MB-231 breast 111% | RXF 393 renal 101% | SF-268 CNS 97.2% | SF-295 CNS 99.1% | SF-539 CNS 103% | M14 melanoma 103%

CC(=O)OCC1CCCO1 (stereo not given)
inactive: DU-145 prostate 109% | K-562 leukemia 94.5% | MALME-3M melanoma 99.2% | MDA-MB-231 breast 103% | RXF 393 renal 103% | SF-268 CNS 107% | SF-295 CNS 101% | SF-539 CNS 114% | M14 melanoma 110%

CC(=O)OCC1OC(OC2=C(CC=C(C)C)C(=O)c3ccccc3C2=O)C(OC(C)=O)C(OC(C)=O)C1OC(C)=O (stereo not given)
active: K-562 leukemia -47.4% | MALME-3M melanoma -36.2% | MDA-MB-231 breast 6.41%
inactive: DU-145 prostate 57.1% | RXF 393 renal 61.1% | SF-268 CNS 22.7% | SF-295 CNS 63.4% | UACC-257 melanoma 20.6%
